# Tgondii IFNg: T. gondii growth inhibition with IFN-gamma, primary screen, cell-based. Toxoplasma gondii growth in IFN-gamma-treated host cells; hits give low values. activity change, negative = inhibition, % (concentration not given with the values). actives 3.8% (n = 69,000); in the data active means activity change below about -70%, passing the limit was not always enough;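 further: host cells are HeLa cells infected with Toxoplasma gondii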
# The depositor's hits bear a star; ! = repeats disagree. The sample as a whole holds a higher share of hits than the screen did.
SMILES,Tgondii IFNg
COc1c(F)cccc1C(=O)N(C)Cc1nc(-c2ccccn2)no1,3.7
COc1ccc2c(c1)OCC(Cc1ccc(OC)c(O)c1)C2=O (centres undefined),-75.2*
CNC(=O)c1ccc(-c2nc(CN3CCN(c4ccccc4)CC3)c(C)o2)cc1,22.6
CC(C)(C)CC(Nc1nc(-c2cccnc2)nc2c1CNC2)c1cccnc1 (centres undefined),-17.7
CCCCN(C)C(=O)c1nc(-c2cccc(F)c2)n2c1CCCCC2,-17.0
CCN(CC)c1ncnc2c1cnn2CC(=O)NCCOC,-16.2
S=C(Nc1ccccc1)Nc1ccccn1,61.2
COc1cccc(-c2ccc(C3[C@@H]4CN(C(=O)Nc5ccccc5F)C[C@H]3N4)cc2)c1 (some centres undefined),-74.3*!
CC(C)(C)c1cc(-c2cc(C(C)(C)C)c(O)c(C(C)(C)C)c2)cc(C(C)(C)C)c1O,14.5
COc1ccc(NC(=O)N2CCC(c3nc(C(=O)N(C)C)c(C)o3)CC2)cc1OC,87.6
O=C(O)c1cccc(-c2n[nH]c3ccccc23)c1,25.4
Cn1cc(CN2CCC(F)(F)C3(CCN(c4cccnc4)C3)C2)cn1 (centres undefined),-36.7
Cc1nc2c(C(=O)N3CCOC(C(F)(F)F)C3)cccc2[nH]1 (centres undefined),-0.9
O=C(C1CCC1)N1CC[C@H]2CN(Cc3ccc(Cl)cc3)S(=O)(=O)[C@@H]2CC1,-46.6
Fc1cccc(-c2csc(-c3ccc(C(F)(F)F)cc3)n2)c1,109.4
Cc1ccccc1-c1ccc2c(c1)O[C@@H](CN(C)C(=O)Nc1ccc(C(F)(F)F)cc1)[C@@H](C)CN([C@H](C)CO)S2(=O)=O,65.5
Cc1ccc(NC(=O)C(=O)NCCc2sc(-c3cccc(F)c3)nc2C)cc1F,50.8
C[C@@H]1CCCCO[C@H](CN(C)C(=O)Nc2ccc(C(F)(F)F)cc2)[C@H](C)CN([C@H](C)CO)C(=O)c2cc(NS(=O)(=O)c3cn(C)cn3)ccc2O1,-82.6*
CN(C)CCN1C(=O)c2cccc3cc(NC(N)=O)cc(c23)C1=O,-31.8
CCOc1ccc(-c2nc(Cc3noc(-c4ccncc4)n3)c(C)o2)cc1,-15.5
O=C(/C=C/c1ccccc1)/C=C/c1ccccc1,-97.6*
COc1cccc(-c2nc3c(s2)CN(S(=O)(=O)c2cccc(C)c2)CC3)c1,-105.1*
O=S(=O)(Cc1ccc(Cl)cc1)CC(O)COc1ccc(F)cc1 (centres undefined),19.2
CC(C)Cc1nc(CN(C)Cc2ccc3c(c2)OCCO3)no1,2.9
CN1CCCC2(CC1)CCN(C(=O)c1nc3ccccc3[nH]c1=O)CC2,60.2
SMILES,Tgondii IFNg
COc1cccc(S(=O)(=O)N(C)C[C@@H]2OCc3ccccc3-c3c(n(C)c4ccccc34)C(=O)N([C@H](C)CO)C[C@@H]2C)c1,-56.5
CC(=O)Nc1ccc(C(=O)N2CCN3CCN(C)C(=O)C3C2)c(Cl)c1 (centres undefined),14.4
Cc1cccc(CNC2=NCCNC23CCN(S(=O)(=O)c2ccc(C(C)C)cc2)CC3)c1,-42.2
Cc1cccc(C(=O)N2CCc3c([nH]c4ccccc34)C2c2ccc(F)cc2)c1 (centres undefined),-43.6
CCCNC(=O)c1cc(-c2cnc(NCc3ccccc3)nc2)cn1C,-82.5*
Cc1ccc(C)c(N2CCN(C(=O)CC3Nc4c5ccccc5nc(=S)n4C3=O)CC2)c1 (centres undefined),4.9
CC1(C)Cc2c(ccc3ccccc23)-c2nnc(-c3ccc(Cl)cc3)n21,-59.4
O=c1n(Cc2ccncc2)nc(C(F)(F)F)c2cccn12,10.5
Cc1ccc(S(=O)(=O)Nc2ccc3c(c2)C(=O)N([C@H](C)CO)C[C@H](C)[C@@H](CN(C)S(=O)(=O)c2cccs2)OCCCC[C@H](C)O3)cc1,-121.9*
FC(F)(F)c1cc(Sc2cc(C(F)(F)F)nc3ccccc23)c2ccccc2n1,-10.6
O=C(CC(c1ccccc1)c1ccc(Cl)cc1)N1CCC(CCO)CC1 (centres undefined),9.5
Cc1nc(C(C)NC(=O)c2ccc(NC(=O)C3CCC3)cc2)c(C)s1 (centres undefined),-1.9
O=C(Cc1cccc2ccccc12)N1CCOC2(CNCCOC2)C1 (centres undefined),-47.4
CCC(=O)Nc1cccc(Oc2nc(Nc3ccc(N4CCN(C)CC4)cc3OC)ncc2Cl)c1,-18.7
O=C(NCC(O)c1ccccc1)c1ccc(NC(=O)C2CCC2)cc1 (centres undefined),7.4
c1ncn(Cc2cn3c(n2)CN(Cc2ccoc2)CC3)n1,11.4
COCCN1C[C@]23CN(C(=O)COC)C[C@@H](C[C@H]2S1(=O)=O)O3,-16.1
Cc1cc(C(=O)Nc2ccc3c(c2)CCC(=O)N3)no1,31.0
CCOc1ccccc1C(=O)Nc1ccc(S(=O)(=O)Nc2cc(C)on2)cc1,-28.3
Cc1nc2ncnn2c(NCc2ccc3c(c2)OCO3)c1Cc1ccccc1,-95.5*
N#CC(C#N)=C(N)/C(C#N)=C/c1cc(O)c(O)c(O)c1,-7.0
CCOCCCNC(=O)c1nc(Nc2ccc(C)cc2)c2ccccc2n1,-54.7
O=C(c1cscn1)N1CCc2ccc(=O)[nH]c2CC1,16.5

# Source: PubChem (Broad Institute)
